Source: PubChem BioAssay
An excerpt weighted towards active compounds, which were near 3.5% of everything screened.
Pf apPOL block: Pf-apPOL DNA polymerase inhibition; inhibition, % at 10 µM; Recombinant Pf-apPOL, molecular beacon fluorescence, 1.5 h; hit rate 0.25% among 210,000
mHTT-CaM PPI inh: mHTT-calmodulin interaction abrogation; AlphaScreen His-mHTT/GST-CaM binding, luminescence; inhibition, % at 15 µM; hit rate 3.6% among 190,000;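 note: 0% = both proteins with DMSO and 100% = one protein alone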
Numbers without * were called inactive; i = inactive; nt = no result shown; + = active, no number. Cut-off read from the data, not from the text of the source: active = inhibition above about 50%; inactive = the rest.

SMILES	Pf apPOL block	mHTT-CaM PPI inh
O=C1Nc2ccc(Br)cc2C(c2ccccc2Cl)C1N1CCCCC1 (stereo unspecified)	-7	80*
C=CCNC(=O)C(=O)Nc1c(C)cccc1C	-4	4
Cc1ccc2nc(Cc3ccccc3)c(NC(=O)C3CCCCC3)n2c1	29	54*
O=C(CSc1nnc(-c2ccco2)c(-c2ccco2)n1)Nc1ccc(Cl)cc1	1	99*
O=[N+]([O-])c1ccccc1C1Nc2ccc(Br)cc2C2C=CCC21 (stereo unspecified)	-25	57*
COc1ccc(C2CC(=O)Nc3n[nH]c(-c4ccccc4)c32)cc1OC (stereo unspecified)	-5	9
COc1ccc(N=Cc2ccc(O)c3c2OC(N)=C(C#N)C3c2cccc([N+](=O)[O-])c2)cc1 (stereo unspecified)	-6	99*
COc1ccc(CNC(=O)CN2CCN(C(=O)Nc3ccc(F)cc3)CC2=O)cc1	-5	-8
CCOc1ccc(Nc2nc(-c3ccc(OC)c(F)c3)cs2)cc1	-4	32
CCOc1cccc2c1OC1(C)CC2NC(=O)N1c1ccc(C)c(F)c1 (stereo unspecified)	8	9
CCOc1cc(/C=C2/C(=O)ON=C2C)ccc1OCc1ccccc1F	-1	44
COc1ccc(N2CCC(CNS(=O)(=O)c3cccc(C(F)(F)F)c3)C2)cc1 (stereo unspecified)	-12	73*
O=C(NCC(c1cccs1)S(=O)(=O)c1ccccc1)Oc1ccccc1 (stereo unspecified)	2	2
CCOC(=O)c1sc(NC(=O)c2cc3cccc(OC)c3o2)cc1C	-1	-6
O=C1CCN(CCc2ccccc2)CCN1CCSc1ccc(Br)cc1	-9	53*
CCCCCC(=O)Nc1ncc2c(n1)CC(c1cc(OC)c(OC)c(OC)c1)CC2=O (stereo unspecified)	82*	0
COc1ccc(NC2C3CC4CC(C3)CC2C4)cc1OC (stereo unspecified)	-3	62*
O=c1cc(-c2ccccc2)c2ccc(O)c(CN3CCOCC3)c2o1	2	-10
CCSc1nnc2c(n1)OC(c1ccccn1)Nc1ccccc1-2 (stereo unspecified)	93*	3
Cc1ccc(C2CCCN2C(=O)C(C)(C)C)cc1 (stereo unspecified)	-1	0
COCCC1CCN(C(=O)c2ccccc2OC)CC1	-2	-3
O=C(Nc1ccc(Cl)c(Cl)c1)c1ccc(F)c(S(=O)(=O)N2CCc3ccccc32)c1	0	-6
COC(=O)C1CN(CCc2ccccc2)CCS(=O)(=O)N1Cc1ccc(C(F)(F)F)cc1 (stereo unspecified)	-1	77*
O=[N+]([O-])c1ccc(-c2csc(Nc3ccc4c(c3)OCO4)n2)cc1	1	55*
COc1cc(C)c(S(=O)(=O)NCCOc2ccc(-c3ccc(F)cc3)nn2)cc1C	0	1
SMILES	Pf apPOL block	mHTT-CaM PPI inh
CCOc1cc(C=O)c(Br)cc1OCc1ccccc1	6	-5
O=C(Oc1ccccc1)N1CCC(CNC(=O)C2(c3ccccc3)CCOCC2)CC1	-6	-3
Cc1c(Cl)cccc1S(=O)(=O)N1CCCC(C)(C(=O)NCc2ccc(F)cc2)C1 (stereo unspecified)	0	86*
C=CCOc1ccccc1CN(CCN(C)C)Cc1ccccc1	0	-6
O=C(O)CCNS(=O)(=O)c1ccccc1F	3	6
COc1ccc(CNc2ccc(SC)cc2)cc1	6	43
O=S(=O)(c1ccc(-c2csc(=Nc3ccccc3)n2CCCO)cc1)N1CCCCC1	0	51*
NC(=O)c1[nH]c(=S)n(CC2CCCO2)c1N (stereo unspecified)	nt	-3
COc1ccc(C(=O)Nc2cc(OC)cc3cccnc23)cc1	4	-9
Oc1ccc2ccccc2c1N=Nc1ccccn1	-207	nt
COc1ccc(CC(=O)Nc2ccc(CC(=O)NC3CC3)cc2)cc1OC	-4	-3
O=C(/C=C/c1ccc2c(c1)OCO2)Nc1c2c(nn1-c1cccc(Cl)c1)CSC2	-5	23
COc1ccc(Nc2ncc3c(n2)CCN(Cc2cc(OC)c(OC)cc2OC)C3)cc1	-4	14
O=C(c1ccnc(N2CCCCC2)n1)N1CCN(c2cccc(Cl)c2)CC1	3	56*
CCN1C(=O)C(C)(C(=O)NCc2ccc(F)c(Cl)c2)Oc2cccnc21 (stereo unspecified)	-4	8
CS(=O)(=O)N1CCC(C(=O)NCC(O)c2ccc(C(F)(F)F)cc2)CC1 (stereo unspecified)	-7	-20
O=C(Nc1c2c(nn1-c1ccc(F)cc1)CSC2)c1ccc(Br)o1	-11	58*
COc1ccc(C2C=C(c3cccs3)Nc3ncnn32)c(OC)c1 (stereo unspecified)	-7	12
Cc1ccc(S(=O)(=O)N2CCC(=O)N([C@H](COCc3cccc(C(F)(F)F)c3)Cc3ccccc3)CC2)cc1	-4	6
CCCN(C)C(=O)c1ccc(-c2ccc3c(c2)OCO3)s1	-4	-5
CCCNc1cc(N2CCC(CCC(=O)N3CCN(C(C)C)CC3)CC2)ncn1	-5	9
Cc1ccc(NC(=O)Cn2nc(C(F)(F)F)c(Cl)c2C)cc1C	-2	3
c1ccc(CN2CCN(c3nnnn3-c3ccccc3)CC2)cc1	-7	4
N#CC1=C(N)OC2=C(CCCC2)C1c1ccc(F)cc1 (stereo unspecified)	-7	9
COc1ccc(NC(=O)/C=C/c2ccc(Cl)cc2)cc1	-9	nt
SMILES	Pf apPOL block	mHTT-CaM PPI inh
Cc1nnc(N2C(=O)C(O)=C(C(=O)c3ccco3)C2c2cccc([N+](=O)[O-])c2)s1 (stereo unspecified)	-5	1
CCOc1cc(-c2ccc(OC)c(OC)c2)cc(=O)c2c(C)oc(C)c12	10	44
Cn1cc2c3c(cccc31)CN(C(=O)C1CCCCC1)CC2	-6	62*
O=C1Nc2c(Br)cc(Br)cc2/C1=C/c1ccco1	-6	12
CN(C)S(=O)(=O)c1ccc(C(=O)Nc2nc(-c3cccs3)cs2)cc1	-6	13
Cc1ccc2n1CCn1cc(-c3ccc(Br)cc3)cc1-2	-7	99*
Cc1cccc(C(=O)N2CCc3cn(C)c4cccc(c34)C2)c1	-7	19
CSc1nnc(-c2cccc(S(=O)(=O)N3CCCC3)c2)o1	-4	-10
CC(=NNc1cc(Cl)ccc1Cl)c1csc(COc2ccc(Cl)cc2)n1	1	nt
CC1=CCC2C3COC(O3)C(=O)C2C1 (stereo unspecified)	nt	0
O=C(O)c1ccccc1N=Cc1nc(-c2ccccc2F)oc1O	96*	9
COc1ccccc1N(CC(=O)NCc1ccco1)S(C)(=O)=O	-9	4
CCCCCCCCN1C(=O)CCC1=O	nt	-9
Cc1noc(-c2cccs2)c1C(=O)N1CCC(Cc2ccccc2)CC1	2	71*
CCCC(=O)NC(c1cccc(F)c1)c1ccc2cccnc2c1O (stereo unspecified)	2	100*
